Bioassay records: PubChem, National Center for Advancing Translational Sciences (NCATS)
A549 viability = Nrf2 qHTS screen for inhibitors: counterscreen for cytotoxicity; AID 504648, 2011; A549 ARE-Fluc cells, CellTiter-Fluor viability, 18-24 h; Potency, µM (titrated, usually from 46 µM), inactives show top-dose activity change, negative = cytotoxicity, actives largely listed as inhibitors; actives 0.16% (n = 390,000); further: on the % scale 0 is the no-effect control and ±100 the full control effect
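A549 ARE-Fluc cells in 5% FBS OPTI-MEM, 5000 cells/well, rested 2 h then exposed to compounds in concentration-response for 18-24 h at 37 °C. Viability by CellTiter-Fluor fluorescence (Ex 405/Em 525) after 30 min; luciferase luminescence (BugLite, 15 min, RT) read afterwards.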
mIDH1 inhibitor = qHTS for Inhibitors of mutant isocitrate dehydrogenase 1 (IDH1): qHTS; actives 0.093% (n = 390,000); Potency, µM (series often up to 76.6 µM), inactives show at the top dose activity change, negative = inhibition, hits mostly inhibitors; IDH1-R132H enzyme, NADPH consumption, diaphorase/resazurin fluorescence; AID 602179, 2012; Isocitrate dehydrogenase [NADP] cytoplasmic (Homo sapiens), O75874; further: on the % scale 0 is the no-effect control and ±100 the full control effect; nearly all actives have a fitted effect of over 65% in size
Target sequence (O75874 whole entry R132H, stated change not applied): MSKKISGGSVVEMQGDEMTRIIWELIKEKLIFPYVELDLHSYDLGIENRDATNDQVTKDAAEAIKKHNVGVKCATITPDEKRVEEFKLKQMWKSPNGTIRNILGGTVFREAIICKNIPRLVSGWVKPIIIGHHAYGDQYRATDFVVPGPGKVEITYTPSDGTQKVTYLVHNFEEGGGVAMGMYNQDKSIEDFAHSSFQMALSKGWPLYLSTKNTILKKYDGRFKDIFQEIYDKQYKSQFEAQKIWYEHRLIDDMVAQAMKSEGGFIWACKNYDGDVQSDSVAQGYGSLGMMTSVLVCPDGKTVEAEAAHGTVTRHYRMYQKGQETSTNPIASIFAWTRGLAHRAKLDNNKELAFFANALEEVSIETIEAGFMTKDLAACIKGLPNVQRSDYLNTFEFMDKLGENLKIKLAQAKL
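IDH1-R132H (0.5 ug/mL) preincubated 30 min with compound, then NADPH (0.016 mM) and alpha-KG (2 mM) added; 80 min at RT, pH 7.5. Remaining NADPH coupled via diaphorase/resazurin to fluorescence (540/590 nm); concentration-response curves normalized to no-enzyme control.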
Mito fusion yeast = qHTS Assay for Small Molecule Inhibitors of Mitochondrial Division or Activators of Mitochondrial Fusion; S. cerevisiae fusion-defective mutant growth rescue, CellTiterGlo 48 h; AID 485298, 2010; Potency, µM (series often up to 46.1 µM), for the others: at the top dose growth rescue (activation), most hits filed as activators; actives 0.23% (n = 320,000); further: % of control where 0% means no effect; nearly all actives have a fitted effect of over 45% in size
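Yeast fusion mutant, YPEG (non-fermentable carbon), compound, 48 h at 37C non-permissive; CellTiterGlo added, 10 min RT, luminescence read. Rescued growth = division inhibition.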
TrxR1 inh = qHTS Assay for Inhibitors of Mammalian Selenoprotein Thioredoxin Reductase 1 (TrxR1): qHTS | Potency, µM (top dose mostly 114 µM), for the others: at the top dose activity change, negative = inhibition, most hits filed as inhibitors | Thioredoxin reductase 1, cytoplasmic (Rattus norvegicus), O89049 | recombinant rTrxR1, NADPH fluorescence consumption, selenite substrate | AID 588453, 2011 | actives 1% (n = 390,000); further: on the % scale 0 is the no-effect control and ±100 the full control effect; nearly all actives have a fitted effect of over 65% in size
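Rat TrxR1 (90 nM in the dispensed reagent) was pre-reduced with 400 uM NADPH for 5 min at room temperature, then incubated with compound for 15 min. After 400 uM selenite was added, NADPH fluorescence (Ex 340/Em 450 nm) was followed for 8 min.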
Nrf2 inh = Nrf2 qHTS screen for inhibitors; A549 ARE-Fluc reporter, luciferase luminescence, 18-24 h; Potency, µM (highest dose often 46 µM), for the others: at the highest dose activity change, negative = inhibition, actives largely listed as inhibitors; actives 2.1% (n = 360,000); AID 504444, 2011; further: on the % scale 0 is the no-effect control and ±100 the full control effect; nearly all actives have a fitted effect of over 60% in size
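Two sequential reads on A549 ARE_Fluc cells exposed to compound for 18-24 h: a CellTiter-Fluor fluorescence read for viability, then a luciferase luminescence read for Nrf2/ARE activity.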
TrxR1 substrate = qHTS Assay for Substrates of Mammalian Selenoprotein Thioredoxin Reductase 1 (TrxR1): qHTS | Thioredoxin reductase 1, cytoplasmic (Rattus norvegicus), O89049 | purified TrxR1 substrate turnover, NADPH consumption readout | Potency, µM (titrated, usually from 114 µM), without a hit: at the highest dose activity change, negative = substrate turnover | actives 0.01% (n = 390,000) | AID 588456, 2011; further: on the % scale 0 is the no-effect control and ±100 the full control effect; nearly all actives have a fitted effect of over 50% in size
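Rat TrxR1, dispensed at 90 nM, was prereduced with 400 uM NADPH (final) for 5 min at ~22 deg C, then incubated with compound 15 min before 400 uM selenite. A first-read NADPH fluorescence drop versus no-compound background flagged substrates.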
* marks the source's active call; other numbers are inactive results; u = inconclusive; x = not tested or not shown; [ ] = remark or other dose. Sampled rows, rich in hits. Any-hit rate of the full collection: about 3.1%. The call rests on the fitted dose curve; in most records, active means well fitted curve in the direction sought with a large enough effect; inconclusive means small, poorly fitted or top-dose-only effect, or another doubt; inactive means no such curve, though single readings can be large; an effect the other way counts as inactive or inconclusive. Potency means the concentration at half of the fitted maximal effect.

SMILES	A549 viability	mIDH1 inhibitor	Mito fusion yeast	TrxR1 inh	Nrf2 inh	TrxR1 substrate
CCOC(=O)c1ccc(NS(=O)(=O)c2ccc3c(c2)n(C)c(=O)n3C)cc1	11%	18%	1%	22%	21µM*	7%
CC=C1COC(C(=O)NCCOCCO)(C(F)(F)F)C=C1C=C(C)C (centres undefined)	-3%	x	x	3.5µM*	u	5%
FC(F)c1nc2ccccc2[nH]1	0%	11%	11%	22%[11.4 µM]	4%	9%[57.1 µM]
Cc1cccc(-c2nc(CSCC(=O)N3CCN(Cc4ccc5c(c4)OCO5)CC3)c(C)o2)c1	2%	5%	22%	-7%	21µM*	-3%
CCN(CC)S(=O)(=O)c1cccc(NC(=O)CNc2cccc(S(=O)(=O)N3CCCC3)c2)c1	u	-1%	-1%	4%	26µM*	-6%
CC(C)NC(=O)c1ccc(-n2c(-c3ccccc3)cc3c2CCCC3)cc1	13%	0%	x	7%	-2%	-8%
COc1ccc(NC(=O)CC2NCCNC2=O)c(OC)c1 (centres undefined)	-5%	-9%	x	5%	2%	13%[11.4 µM]
Cn1c(=O)n(C)c2cc([N+](=O)[O-])c(N3CCN(C(=O)c4ccc(F)cc4)CC3)cc21	-22%	-11%	-5%	-3%	18µM*	-8%
CN(C(=O)c1cccc(NC(=O)Cc2cccc([N+](=O)[O-])c2)c1)C1CCC1	0%	22%	x	28%	u	8%
CCS(=O)(=O)c1ncc(N(Cc2ccccc2)Cc2ccco2)c(C(=O)Nc2ccc(C)c(C)c2)n1	3%	0%	x	23%	-11%	-1%
COc1ccccc1NC(=O)N1c2ccccc2Sc2ccccc21	9%	21%	x	-2%	u	-8%
Cc1ccc(N2CC(NC(=O)C3CCCC3)CC2=O)cc1 (centres undefined)	6%	5%	x	10%[57.1 µM]	x	-1%[57.1 µM]
Cc1cc(C)c(S(=O)(=O)NCC(c2cccs2)S(=O)(=O)c2ccccc2)c(C)c1 (centres undefined)	7%	13%	x	2.5µM*	x	5%[57.1 µM]
CCc1ccc2occ(CC(=O)Nc3c(C(=O)Nc4ccc(Cl)cc4)oc4ccccc34)c2c1	11%	12%	x	20%	1%	13%
Cc1ccc(OCC(=O)Nc2ccc(N3CCN(C(=O)c4ccco4)CC3)cc2)cc1C	-6%	2%	-7%	14%	u	1%
O=C(c1ccccc1)N1CCN2C(=O)c3ccccc3C12c1ccc(Cl)cc1 (centres undefined)	-5%	2%	19%	15%[57.1 µM]	13µM*	7%[57.1 µM]
CCN1CCN(c2ccc(S(=O)(=O)N3CCOCC3)cc2NC(=O)c2ccc(OCC(C)C)cc2)CC1	-23%	-2%	x	17%	9.2µM*	-6%
N#CC(C#N)=C1C=CC=CN1/C(=C\c1ccccc1Cl)C(=O)c1ccccc1	-3%	-6%	-3%	u	u	-12%
O=C(Cc1cccc(F)c1)NO	x	x	x	14%	x	6%
Oc1ccccc1/C=N/c1c(-c2ccco2)nc2ccccn12	-3%	7%	-3%	79µM*	4%	81%
NCCNc1ncnc2ccc(-c3ccc4c(c3)OCO4)cc12	-22%	x	x	x	-16%	x
O=C(CN(CCc1ccccc1)C(=O)Cn1nnc(-c2cccs2)n1)NCc1ccco1	-1%	0%	3%	50µM*	13%	-9%
O=C(C1=C[C@@H](c2ccc(C(F)(F)F)cc2)C[C@@H](OCc2ccc(CO)cc2)O1)N1CCN(Cc2ccc3c(c2)OCO3)CC1	-22%	-4%	10%	15%	16µM*	4%
CC(C)OC(=O)n1c(=S)oc2ccccc21	0%	2%	-1%	-8%	14%	10%[57.1 µM]
O=C(Nc1ccc(S(=O)(=O)Nc2ccccc2)cc1)C1COc2ccccc2O1 (centres undefined)	-27%	1%	7%	9%	18µM*	-8%
SMILES	A549 viability	mIDH1 inhibitor	Mito fusion yeast	TrxR1 inh	Nrf2 inh	TrxR1 substrate
CN(c1ccccc1)S(=O)(=O)c1cccc(NC(=O)Cn2cnc3c2c(=O)n(C)c(=O)n3C)c1	0%	-2%	-4%	0%	10µM*	-5%
COCCNC(=O)C1(C(F)(F)F)C/C(=C\CCO)CCCO1 (centres undefined)	-1%	x	x	7%[57.1 µM]	10%	3%
Cc1cccc(N2CCN(C(=O)CNC(=O)Cc3ccccc3)CC2)c1C	-18%	4%	x	-3%	u	-5%
COc1cccc(NC(=O)Cn2c(=O)n(-c3cccc(OC)c3)c(=O)c3c4c(sc32)CCCC4)c1	-3%	-11%	x	31%	-10%	1%
CCOc1ccc(CNS(=O)(=O)c2ccc3c(c2)CCCN3C(C)=O)cc1	4%	-1%	x	18%[57.1 µM]	x	1%[57.1 µM]
COc1ccc(-c2cc(C(F)(F)F)nc(S(C)(=O)=O)n2)cc1	3%	21%	10%	10µM*	u	6%
Cc1cccc(NC(=O)Cn2c(=O)c3cccn3c3ccccc32)c1C	-17%	0%	x	20%	23µM*	6%
COc1ccc(NS(=O)(=O)c2ccc(N3CCOCC3)c(NC(=O)c3ccc(F)cc3)c2)cc1	-10%	0%	-2%	-6%[57.1 µM]	9.2µM*	-1%[57.1 µM]
CCCNC(=O)c1cnn2c(C(F)F)cc(-c3ccccc3)nc12	u	1%	x	34%	23µM*	28%
O=C(COc1ccc2cc(-c3ccccc3)c(=O)oc2c1)NCC1CCC(C(=O)O)CC1 (centres undefined)	2%	-1%	-1%	32µM*	-12%	892%
Cc1ccc(NC(=O)/C(C#N)=C/c2ccccc2Cl)cc1C	8%	0%	x	-4%	0%	-5%
COc1cccc(C(=O)CN2CCN(S(=O)(=O)c3cccc([N+](=O)[O-])c3)CC2)c1	19%	0%	-9%	8.9µM*	-11%	-1%
CN(Cc1ccncc1)C1CC(=O)N(c2ccc(Cl)cc2)C1=O (centres undefined)	4%	-5%	-10%	13%[57.1 µM]	x	-9%
Cn1nc(-c2ccccc2)nc1-c1ccccc1	5%	4%	2%	9%	u	-4%
COc1cc(Cn2ncc3c4sc(C)cc4n(C)c3c2=O)cc(OC)c1	-1%	x	x	x	16%	x
CCN1C(=O)/C(=C/C=C2\N(CC)c3cc(S(=O)(=O)N(C)C)ccc3N2c2ccccc2)SC1=S	u	52µM*	-1%	19%	u	-1%
O=C1/C(=C/c2ccco2)N=C(N2CCCCC2)N1c1ccccc1	-16%	2%	0%	71µM*	u	-13%
CCc1ccc(NC(=O)c2sc3nc(C)c(Cl)c(C)c3c2N)cc1	3%	8%	x	39%	3.7µM*	105%
Cc1cc2c(s1)c1cnn(Cc3ccccc3F)c(=O)c1n2Cc1ccccc1F	6%	x	x	x	-16%	x
